From PubChem BioAssay AID1117263 (The Scripps Research Institute Molecular Screening Center, 2014) come the findings set out here.

The structures appear in SMILES notation. The whole screen tested about 2,300 compounds, of which about 300 (13%) were called active. Not all results are given here. A number with no mark means an inactive call.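 Rule for the calls: active = mean inhibition of the replicates above the hit cutoff set in the primary screen (cut at about 17% in these data); inactive = the rest.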

Sequence of Sialate O-acetylesterase (Homo sapiens) (Q9HAT2 whole entry, looked up): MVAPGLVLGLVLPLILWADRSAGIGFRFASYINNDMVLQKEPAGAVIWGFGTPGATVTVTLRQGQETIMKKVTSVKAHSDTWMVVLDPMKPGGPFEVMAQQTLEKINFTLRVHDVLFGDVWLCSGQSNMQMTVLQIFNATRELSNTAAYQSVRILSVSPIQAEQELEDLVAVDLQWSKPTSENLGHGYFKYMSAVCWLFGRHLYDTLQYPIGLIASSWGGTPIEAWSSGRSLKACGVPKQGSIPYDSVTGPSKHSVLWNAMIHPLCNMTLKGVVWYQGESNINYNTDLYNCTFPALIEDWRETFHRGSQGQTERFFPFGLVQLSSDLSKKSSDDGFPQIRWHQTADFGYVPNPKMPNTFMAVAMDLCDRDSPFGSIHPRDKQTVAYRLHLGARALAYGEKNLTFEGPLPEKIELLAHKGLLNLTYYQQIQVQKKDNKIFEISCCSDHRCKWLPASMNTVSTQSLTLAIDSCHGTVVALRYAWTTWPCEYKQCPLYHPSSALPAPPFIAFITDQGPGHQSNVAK

This assay has as its target Sialate O-acetylesterase (Homo sapiens) (UniProt Q9HAT2). Nature of the assay: sialate O-acetylesterase blockers re-tested – biochemical, fluorescence polarization, FP-Rh probe, triplicate, confirmation (AID 1117263).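 Note: 0% = SIAE with DMSO and probe and 100% = probe without SIAE; inhibitors lower polarization as more probe stays unbound to SIAE.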 The following applies: SIAE FP-Rh activity-based probe, at 9.66 µM, stronger effect = higher value. On the technique in general: In fluorescence polarisation assays a small probe gives low polarisation when free and higher when bound to something large.
By inhibition is commonly meant the relative decrease from the control value, in per cent. For the molecule `CCOc1ccccc1Nc1ccc(C(=O)O)cc1[N+](=O)[O-]`, the inhibition is -0.47%.
For `CCCCn1c(N)c(N(CC(C)C)C(=O)CSc2ccc([N+](=O)[O-])cc2)c(=O)[nH]c1=O`, the inhibition was 4.78%.
`COc1ccc(N2CCN(c3ccc([N+](=O)[O-])nc3)CC2)cc1`: the inhibition is 8%.
`CCN(CC)CCCC(C)n1c2nc(=O)[nH]c(=O)c-2nc2cc(Cl)ccc21` (centres undefined): the inhibition was 25.5% (active).
The same measure for `O=C(NC(=S)Nc1ccc(NC(=O)c2cccs2)cc1)c1ccc([N+](=O)[O-])cc1`: 15.2%; for `CNS(=O)(=O)c1ccc2c(c1)[nH]c(=S)n2C`: 8.04%; for `Cc1ccc(C2Nc3cccc4cccc(c34)N2)cc1`: 7.48%.
As for `CC(C)c1cc(N=O)cc(C(C)C)c1O`, the inhibition is -26.2%.
As to `CCOC(=O)C(=O)C1C(=O)Nc2ccccc21` (centres undefined), the inhibition is 6.34%.
In the case of `CN(CC(=O)Nc1cccc(F)c1)CC(=O)Nc1cccc([N+](=O)[O-])c1`, the inhibition was 1.24%.
As for `Cc1ccc(C(=O)N/C(=C/c2ccc(-c3cccc([N+](=O)[O-])c3)o2)C(=O)NCCCN(C)C)cc1`, the inhibition is 0.77%.
In the case of `COC(=O)C(C)Sc1ccc2nnc(-c3cccc(F)c3)n2n1` (centres undefined) it was -0.98%.
Take `Cn1c(NN)nc2sc3c(c2c1=O)CCC3`: the inhibition was 11.8%.
In the case of `NNc1nc2c(Cl)cccc2s1`, the inhibition was 5.82%.
On to `Cc1nc2ccc(C(=O)N3CCSCC3)cc2s1`, for which the inhibition is -7.27%.
For the molecule `CCOc1ccc(Cn2c(SCCCCC#N)nc3c2c(=O)n(C)c(=O)n3C)cc1OCC`, the inhibition was 3.27%.
For the molecule `O=C(Nc1ccccc1N1CCCC1)c1ccc(F)c(S(=O)(=O)N2CCOCC2)c1`, the inhibition was -3.75%.
The same measure for `CNC(=S)N/N=C/c1cn(Cc2ccc(C)cc2)c2ccccc12`: 9.36%; for `CCn1c(SC)nc(O)c(C(c2ccc(OC)c(O)c2)c2c(O)nc(SC)n(CC)c2=O)c1=O`: -4.61%.
In the case of `NS(=O)(=O)c1ccc(NC(=O)COC(=O)c2c3c(nc4ccccc24)/C(=C\c2ccc4c(c2)OCO4)CCC3)cc1`, the inhibition was -152%.
For the molecule `Cc1cc2ccccn2c1C(=O)c1cccc(F)c1`, the inhibition was -0.9%.
Consider `COc1cc(C(=O)Nn2c(O)c(C3=c4ccccc4=NC3=O)sc2=S)ccc1O`, for which the inhibition was 34.8% (active).
Regarding `C/C=C/c1ccc(OCC(=O)OCC(=O)Nc2c(C)nn(-c3ccccc3)c2C)c(OC)c1`, the inhibition is 3.24%.
In the case of `O=C(CC[C@H]1O[C@@H](n2ccc(=O)[nH]c2=O)[C@H](O)[C@@H]1O)N[C@H](Cc1ccccc1)C(=O)NCCCN1CCCC1=O` it was 32.5% (active); in that of `CC(C)/C=N/NC(=O)c1cc(Br)ccc1O`, 4.2%; in that of `O=C(N/N=C/c1ccc(O)c2ccccc12)c1cccnc1`, -1.25%.
The same measure for `Oc1ccc(C2Nc3cccc4cccc(c34)N2)cc1`: 29.6% (active); for `O=C(Nc1cccc(Cc2ccccc2)c1)Nc1ccc2nc([C@@H]3O[C@H](CO)[C@@H](O)[C@H](O)[C@H]3O)[nH]c2c1`: 10.5%.
For `CCCCC[C@H](C)N1C[C@@H](COCc2ccccc2)Oc2cc(N3CC[C@@H](N(C)C)C3)ccc2S1(=O)=O`, the inhibition is 23.2% (active).
As for `COC(=O)C1=C(NC(=O)C(C)(C)C)CCS1`, the inhibition was 0.95%.
Turning to `CC1CCCCC1NC(=O)/C(C#N)=C/C=C/c1ccccc1[N+](=O)[O-]` (centres undefined), the inhibition was -0.36%.
With `CNC(=S)NNC(=O)c1oc2nc(-c3ccccc3)cc(-c3ccco3)c2c1N`, the inhibition is 3.72%.
In the case of `O=C(N/N=C/c1sc(N2CCCCC2)nc1-c1cccs1)c1cccnc1` it was 16.6%.
In the case of `Cc1cccc(C)c1NC(=O)CN(C)C(=O)CCC(=O)c1ccccc1`, the inhibition was -0.52%.
In the case of `Cc1cccc(C2c3c(n(C)c(=O)n(C)c3=O)N=C3c4ccccc4C(=O)C32)c1` (centres undefined), the inhibition was -3.19%.
As to `Cc1[nH]c2ccccc2c1C(=O)CSCC(=O)O`, the inhibition was -9.03%.
Consider `O=C1CCCC(O)=C1N=Nc1ccc(S(=O)(=O)N2CCOCC2)cc1`, for which the inhibition was 3.36%.
The same measure for `CC(C)=CCCC1(C)C=Cc2c(ccc3c2[nH]c2cc(O)c(C)cc23)O1` (centres undefined): 2.11%; for `CN(Cc1ccc(C(F)(F)F)cc1)C(=O)[C@H]1O[C@@H](n2cnc3c(N)ncnc32)[C@H](O)[C@@H]1O`: 68.3% (active).
Turning to `COc1cccc(/C=N/Nc2cc(C)nc(-c3ccccc3O)n2)c1O`, the inhibition is -14.6%.
`CCOc1ccc(Nc2nc(Cc3nnc(SCC(=O)NC4CCCC4)n3C)cs2)cc1`: the inhibition is 5.78%.
Turning to `COc1ccc2nc(Nc3nc4cc5c(cc4s3)OCCO5)sc2c1`, the inhibition is 0.67%.
With `CC(=O)Nc1ccc(S(=O)(=O)Nc2ccc(N3CCCCC3)cc2)cc1`, the inhibition was 4.68%.
For the molecule `CCOc1ccc(NC(=O)C/C(C)=N/NC(=O)Cc2cccs2)cc1`, the inhibition was 4.73%.
As to `COc1ccc(-c2csc(Nc3ccc(O)cc3)n2)cc1`, the inhibition was 2.15%.
As for `CCOc1ccc(Nc2nc(Cc3nnc(SCC(=O)c4ccc(C)cc4)o3)cs2)cc1`, the inhibition was 5.41%.
With `COc1ccccc1/C=C/C=N/NC(=O)CN1CCN(Cc2ccccc2)CC1`, the inhibition was -1.91%.
Consider `Cc1ccc(N=C2NC(=O)/C(=C/C=C/c3ccco3)S2)cc1C`, for which the inhibition is -34.3%.
Consider `CN1c2ccc(C=O)c3c(C=O)ccc(c23)N(C)C1(C)C`, for which the inhibition is 4.27%.
For the molecule `Cc1nc(-c2ccc(Cl)cc2)sc1C(=O)NN`, the inhibition is -2.12%.
The same measure for `Cc1cc2ccccc2n1CCNC(=O)COc1ccc2ccccc2c1`: 9.71%.
The same measure for `NNC(=O)c1oc2nc(-c3ccccc3)cc(-c3ccco3)c2c1N`: 56% (active).
As to `S=C(Nc1ccc(Br)cc1)NC1CCN(Cc2ccccc2)CC1`, the inhibition was 2.28%.
As to `C=CCN1C(=O)[C@@H](CC(=O)NCC2CCCCC2)[C@]2(C(=O)OC)CCCCC=C12`, the inhibition is 4.13%.
On to `CCOC(=O)/C(N=Nc1cc(C(=O)O)cc(C(=O)O)c1)=C(\O)CCl`, for which the inhibition was 2.21%.
With `COc1ccc(/C=N/NC(=O)c2ccncc2)cc1CN1CCCc2ccccc21`, the inhibition is 22.8% (active).
For the molecule `COc1ccc(Cc2nc3ccc(C(=O)N4CCC(N(C)C)C4)cc3o2)cc1` (centres undefined), the inhibition was -0.71%.
In the case of `CCOC(=O)N1CCN(C(=O)CSc2ccc(Cl)cc2)CC1`, the inhibition was -2.01%.
Consider `C[C@@H]1O[C@@H](OC[C@H]2O[C@@H](Oc3c(-c4ccc(O)cc4)oc4cc(O)cc(O)c4c3=O)[C@H](O)[C@@H](O)[C@@H]2O)[C@H](O)[C@H](O)[C@H]1O`, for which the inhibition is 6.07%.
Take `CC(C)CCNC(=O)C1CCCN(S(=O)(=O)c2ccc(F)cc2)C1` (centres undefined): the inhibition was 1.12%.
For the molecule `COc1ccc(-c2cc(C(=O)NC(Cc3c[nH]c4ccccc34)C(=O)O)c(C)o2)cc1OC` (centres undefined), the inhibition is 10.6%.
The same measure for `Nc1ccc2nc3c(=O)[nH]c(=S)[nH]c3nc2c1`: 32.7% (active).
`CC(NS(=O)(=O)c1ccc(Cl)cc1)C(=O)Nc1ccc2c(c1)OCCO2` (centres undefined): the inhibition was -0.44%.
For the molecule `Cc1nc2cc(NCc3cccs3)ccc2n1C`, the inhibition is -2.47%.
As for `CCOC(=O)C1Sc2[nH]c(=O)sc2C(c2ccc(Cl)cc2)C1C(=O)OCC` (centres undefined), the inhibition was 5.84%.
For the molecule `Cn1cccc1/C=N/NC(=O)CNc1cccc2ccccc12`, the inhibition was 5.62%.
In the case of `S=C(NCCCc1cnc[nH]1)NCCCN(Cc1ccc(Cl)c(Cl)c1)c1ccc(Br)cn1`, the inhibition was 30.6% (active).
On to `COc1ccc(NC(=O)/C(N=Nc2cccc(S(=O)(=O)Nc3ccc(SC(F)F)cc3)c2)=C(\C)O)cc1`, for which the inhibition is -11.2%.
As to `O=C(CSc1ccc(-c2ccco2)nn1)Nc1cccc(F)c1`, the inhibition is 0.25%.
The same measure for `CN(C)c1ccc(N/C=C/C(=O)C(F)(F)F)cc1`: 2.35%; for `c1ccc2[nH]c(-c3nc4ccccc4[nH]3)nc2c1`: 5.66%.
For `COc1ccc(OC)c(CN2CCN(C(=O)CNC(=O)c3cc(C)cc(C)c3)CC2)c1`, the inhibition was -0.63%.
Consider `Cc1ccc(OCC(=O)Nc2ccc(-c3nnc(-c4ccco4)o3)cc2)cc1`, for which the inhibition is -15.4%.
Regarding `Oc1ccc(N=Cc2c(O)ccc3ccccc23)cc1`, the inhibition was -1.4%.
For `O=c1[nH]n(-c2ccc([N+](=O)[O-])cc2)c(=O)c2ccccc12`, the inhibition was 19% (active).
Turning to `CCn1c(=O)n(CC)c2cc(N3CCCC3)c(NC(=O)c3ccccc3Br)cc21`, the inhibition is 2.42%.
In the case of `Oc1ccc(N=Cc2sc3ccccc3c2Cl)cc1`, the inhibition is -0.14%.
Take `O=C(NNc1c2ccccc2nc2ccccc12)c1cc2ccccc2cc1O`: the inhibition was 13.8%.
The same measure for `Cc1ccc(/C=N/NC(=O)c2cc3ccccc3cc2O)o1`: 3.65%.
As to `CCOC(=O)C1=C(C)N=C2c3ccccc3C(=O)C2C1c1ccc(Br)cc1` (centres undefined), the inhibition is 7.01%.
As to `Oc1ccc(CNc2ccccc2O)cc1`, the inhibition was -1.96%.
Turning to `CC(=O)Nc1cccc([N+](=O)[O-])c1`, the inhibition is 1.2%.
As to `COc1ccc(C2C(C(C)=O)=C(O)C(=O)N2CCc2c[nH]c3ccccc23)cc1` (centres undefined), the inhibition was 0.13%.
Take `Cc1ccc(NC(=S)NCCN2CCOCC2)cc1`: the inhibition is 2.38%.
On to `CC(C)(O)C#Cc1ccc(C(=O)N2CCC(C(N)=O)(N3CCCCC3)CC2)cc1`, for which the inhibition was 2.82%.
For `O=C1CCN(C(=S)NCCc2ccccc2)CC1`, the inhibition is -3.6%.
As to `O=C(O)c1ccccc1N=N/C(=N/Nc1cc(S(=O)(=O)O)ccc1O)c1ccccc1`, the inhibition is 9.57%.
For `COc1ccc2[nH]c(=S)cc(C)c2c1`, the inhibition is -5.42%.
For `Cc1ccnc(NS(=O)(=O)c2ccc(NC(=O)c3ccc(S(=O)(=O)N4CCOCC4)cc3)cc2)n1`, the inhibition is 1.77%.
As to `CC(=O)Nc1ccc(Nc2cc(C)nc(Nc3ccc(NC(C)=O)cc3)n2)cc1`, the inhibition is 4.83%.
The same measure for `COc1ccc(C2OCC3(CO2)SC(=O)NC3=O)cc1OC` (centres undefined): -9.1%.
The same measure for `Nc1ncnc2c1ncn2[C@@H]1O[C@H](C(=O)NCC(F)(F)F)[C@@H](O)[C@H]1O`: 44.1% (active); for `CC(=O)CSc1nnc(CSc2ncccn2)n1C1CCCCC1`: -1.2%; for `Oc1ccccc1C1=NN(c2ccccc2)C(c2ccccc2)C1` (centres undefined): 6.69%.
In the case of `CCC(C)c1ccc(O)c(/C=N/O)c1` (centres undefined), the inhibition was 8.65%.
In the case of `O=C(NN=C1CCC(=NNC(=O)c2cccnc2)CC1)c1cccnc1`, the inhibition is 6.57%.
Consider `Oc1ccc(/C=N/N(Cc2ccccc2)c2ccccc2)cc1`, for which the inhibition is 9.47%.
Take `COCCOC(=O)c1sc(=S)n(CCOC)c1N`: the inhibition is 9.71%.
Turning to `O=C1CC(c2ccccc2)=NN1c1ccc([N+](=O)[O-])cc1`, the inhibition was -0.43%.
In the case of `Cc1ccc(Nc2nc(-c3ccc(O)cc3O)cs2)nc1`, the inhibition is 9.2%.
In the case of `CCN(C(=O)COC(=O)C1CCN(S(=O)(=O)c2ccc(C)c(C)c2)CC1)C1CCS(=O)(=O)C1` (centres undefined) it was 2.26%; in that of `COc1ccc(CCNc2ncnc3nc[nH]c23)cc1OC`, -2.94%.
In the case of `CCOC(=O)C1=C(c2ccccc2)O/C(=C(/C(=O)OC)C(F)(F)F)S1` it was -7.25%; in that of `O=C(O)Cc1sc(-c2ccccc2)nc1-c1cccs1`, -3.2%.
The same measure for `COc1cc(/C=N\Nc2nc(-c3cccs3)c(NC(C)=O)s2)ccc1O`: 13.2%; for `CC1(C)C/C(=C(/C#N)C(N)=O)CCO1`: -3.01%; for `CCOc1cc(N2CCOCC2)c(OCC)cc1NC(=O)COc1cccc2cccnc12`: 8.9%.
For the molecule `CCOC(=O)c1c(C)nn(-c2ncccc2NC(=O)CCC(=O)O)c1C`, the inhibition was -3.52%.
Regarding `Oc1ccc2ccc3cccc[n+]3c2c1`, the inhibition was 4.67%.
